PfM18AAP inh: blocks P. falciparum M18 aspartyl aminopeptidase; recombinant PfM18AAP, H-Glu-NHMec fluorogenic cleavage; AID 1822; 1.2% of 290,000 active; inhibition, % at 7.35 µM;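 active = inhibition above the campaign mean inhibition over all tested compounds plus 3 SD, cut at about 28% in these data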;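 note: 0% = plate median of test compound wells and 100% = 2 mM ZnCl2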
SUMO Mot1 rescue: SUMOylation pathway inhibition by Mot1-301 growth rescue. 1% of 320,000 active. S. cerevisiae Mot1-301 growth rescue, ATP luminescence, 38.5C; percent above DMSO median, 100 means doubled. AID 2716. growth rescue, % at 18.8 µM;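 active = every valid replicate shows activation above 250% relative to neutral control wells; inactive = the rest, any valid replicate at or below 250%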;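 note: OY570 slx delta 5 strain wells were the positive control but not used for scaling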
ALR H2O2 inh: inhibitors of human sulfhydryl oxidase ALR. purified ALR, DTT oxidation, H2O2 HRP-luminol luminescence. inhibition, % (concentration not given with the values). 3.8% of 290,000 active. P55789;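 active = mean replicate inhibition above about 79%, with every replicate also reaching it, limit read from the data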
Target sequence (P55789 whole entry, looked up): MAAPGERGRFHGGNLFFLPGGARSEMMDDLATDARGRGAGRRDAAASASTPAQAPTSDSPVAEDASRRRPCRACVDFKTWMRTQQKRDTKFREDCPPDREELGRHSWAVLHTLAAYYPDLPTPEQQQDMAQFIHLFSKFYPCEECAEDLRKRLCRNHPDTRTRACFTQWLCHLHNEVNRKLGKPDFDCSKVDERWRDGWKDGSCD
HIF act: HIF pathway transcriptional activation; U2OS HRE-luciferase reporter, luminescence; normalized: DMSO 0%, desferrioxamine 100%; 0.32% of 300,000 active; activation, % at 7.5 µM (by protocol);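 active = mean activation of at least 10% of the iron chelator positive control signal, with at least half of replicates also reaching 10%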
* hit, by the source's call. A selection: hits, their analogues and other compounds. The true share with any hit is near 5.3%.

`O=C(CCCSc1nc2ccccc2[nH]1)N1CCN(c2ccccc2)CC1` gave PfM18AAP inh -2, SUMO Mot1 rescue 9, ALR H2O2 inh 22 and HIF act 0.
`Cc1cc([N+](=O)[O-])ccc1NC(=O)CSc1nnc(C)n1C` gave PfM18AAP inh -2, SUMO Mot1 rescue 94, ALR H2O2 inh 5 and HIF act -9.
Screening O=C(CCCSc1nc2ccccc2s1)NCc1ccc2c(c1)OCO2 returned PfM18AAP inh 3, SUMO Mot1 rescue 7 and HIF act 0.
Screening CC1CC2(CC(C)(C(=O)CSc3nc4ccccc4s3)OC2=O)C(=O)O1 (configuration not stated) returned PfM18AAP inh 0, SUMO Mot1 rescue 1, ALR H2O2 inh 98* and HIF act 0.
Screening C=CCn1c(SCC(=O)Nc2ccc(O)cc2)nc2sc(CC)cc2c1=O returned PfM18AAP inh 5, SUMO Mot1 rescue 53, ALR H2O2 inh 97* and HIF act 0.
Screening CC(C(=O)Nc1ccc(N(C)C)cc1)N1C(=O)c2ccccc2S1(=O)=O (configuration not stated) returned SUMO Mot1 rescue -3, ALR H2O2 inh 99* and HIF act 0.
Screening C[C@H](CO)N1C[C@H](C)[C@@H](CN(C)C)Oc2c(NS(=O)(=O)c3ccc(F)cc3)cccc2C1=O returned SUMO Mot1 rescue 6 and ALR H2O2 inh 3.
Screening CCc1nc(SCc2ccccn2)[nH]c(=O)c1C returned PfM18AAP inh -5, SUMO Mot1 rescue -2, ALR H2O2 inh -4 and HIF act 0.
COc1cc(OC)cc(N2C(=O)CC(N3CCC(C(=O)N4CCCCC4)CC3)C2=O)c1 (configuration not stated) was read as PfM18AAP inh -1, SUMO Mot1 rescue 298*, ALR H2O2 inh -18 and HIF act 0.
Screening Brc1ccc(-c2cn3ccccc3n2)cc1 returned PfM18AAP inh -2, SUMO Mot1 rescue 1, ALR H2O2 inh -4 and HIF act 0.
CNc1nnc(-c2cccc(N(C)C)c2)s1 was read as PfM18AAP inh 5, SUMO Mot1 rescue 10, ALR H2O2 inh 99* and HIF act 1.
For Cc1ccc2nc(NC(=O)CSc3nncc(=O)n3N)sc2c1 the results were PfM18AAP inh 10, SUMO Mot1 rescue 6, ALR H2O2 inh 99* and HIF act 1.
`Cc1nn(Cc2ccccc2)c(N)c1-c1ccccc1` gave PfM18AAP inh -6, SUMO Mot1 rescue 14 and ALR H2O2 inh 97*.
For Cc1ccc(-n2[nH]c(=O)c3cccnc32)cc1 the results were PfM18AAP inh 3, SUMO Mot1 rescue -12, ALR H2O2 inh 97* and HIF act 1.
For O=C(Nc1ccc(Nc2ccccc2)cc1)C(Cl)(Cl)Cl the results were PfM18AAP inh 3, SUMO Mot1 rescue 22, ALR H2O2 inh 95* and HIF act 0.
CC(=O)Nc1ccc(OC(F)(F)C(F)F)c(NC(C)=O)c1 was read as PfM18AAP inh 9, SUMO Mot1 rescue -6, ALR H2O2 inh -9 and HIF act 0.
Screening N#Cc1ccccc1NC(=O)COC(=O)c1cccs1 returned SUMO Mot1 rescue -18.
Screening CCn1c(=O)cc(SCC(=O)NCc2ccccn2)c2ccccc21 returned PfM18AAP inh 3, SUMO Mot1 rescue -6, ALR H2O2 inh 98* and HIF act 0.
For CC(C)c1cc(C(=O)N/N=C/c2ccco2)n[nH]1 the results were PfM18AAP inh -1, SUMO Mot1 rescue -5, ALR H2O2 inh 83* and HIF act 1.
Screening Cc1ccc(CSC(Nc2ccc(F)cc2)=C(C#N)C#N)cc1 returned PfM18AAP inh -1, SUMO Mot1 rescue 252, ALR H2O2 inh -8 and HIF act 0.
Screening COc1ccc(C/C(C)=N/NC(=S)Nc2ccccc2)cc1 returned PfM18AAP inh 17, SUMO Mot1 rescue -20, ALR H2O2 inh 82* and HIF act 3.
For Cc1cc(C)c2c(-n3cccc3)c(C(=O)NNS(=O)(=O)c3ccc(Br)cc3)sc2n1 the results were PfM18AAP inh 8, ALR H2O2 inh 88* and HIF act 0.
For CCCCCc1cc(=O)oc2c(C(CCN(CC)CC)c3cc(OC)c(OC)c(OC)c3)c(OC)cc(OC)c12 (configuration not stated) the results were SUMO Mot1 rescue -38 and HIF act -14.
For O=C(OCCCN1CCOCC1)c1ccc(O)c(O)c1 the results were PfM18AAP inh 44*, SUMO Mot1 rescue -7, ALR H2O2 inh 99* and HIF act 0.
`Cc1ccc(C2=NN(CC(=O)NCCN(C)C)C(=O)CC2)cc1` gave PfM18AAP inh -4, SUMO Mot1 rescue -8, ALR H2O2 inh -8 and HIF act 1.
COc1ccc(-c2nc(CSCC(=O)NC3CCN(Cc4ccccc4)CC3)c(C)o2)cc1OC was read as PfM18AAP inh 1, SUMO Mot1 rescue 11, ALR H2O2 inh 99* and HIF act 0.
For C/C(=N\NC(=O)CCc1ccc(S(=O)(=O)N2CCOCC2)cc1)c1ccccc1Cl the results were PfM18AAP inh -11, SUMO Mot1 rescue -19, ALR H2O2 inh 98* and HIF act 0.
O=C(CSc1nc2ccccc2[nH]1)Nc1ccc(N2CCOCC2)cc1 was read as PfM18AAP inh 6, SUMO Mot1 rescue -1, ALR H2O2 inh 99* and HIF act 0.
`Oc1ccc2ccc3[nH]cnc3c2c1` gave PfM18AAP inh 4, SUMO Mot1 rescue 5, ALR H2O2 inh 100* and HIF act 2.
O=C(CSc1nc2nc(-c3cccs3)cc(C(F)(F)F)c2c(=O)[nH]1)NCc1ccco1 was read as PfM18AAP inh 28*, SUMO Mot1 rescue -24, ALR H2O2 inh 18 and HIF act 0.
Screening Cc1ccc(NC(=O)c2ccc3c(SCC(=O)O)c4c(nc3c2)CCCC4)c(Br)c1 returned PfM18AAP inh -7, SUMO Mot1 rescue -17, ALR H2O2 inh 90* and HIF act 1.
`O=C(NCC(c1ccco1)N1CCc2ccccc21)c1ccccc1` (configuration not stated) gave SUMO Mot1 rescue 2, ALR H2O2 inh 96* and HIF act -2.
O=C(CSCC(=O)N1CCCCC1)Nc1nc(-c2cccs2)cs1 was read as PfM18AAP inh -1, SUMO Mot1 rescue 10, ALR H2O2 inh 96* and HIF act 1.
Screening Cc1ccc(-c2nc(CS(=O)CC(=O)NCCC(C)C)c(C)o2)cc1 (configuration not stated) returned PfM18AAP inh -3, SUMO Mot1 rescue -21, ALR H2O2 inh 98* and HIF act 0.
Screening C(=N/N1CCN(c2ccccc2)CC1)/c1ccncc1 returned PfM18AAP inh -9, SUMO Mot1 rescue -2, ALR H2O2 inh 97* and HIF act 0.
